From the supplement of paper PMC10849652
Of roughly 7,900 targets only a part is listed; those with a hit were picked by preference. About 0.6% of all pairs of compound and target were hits.

Key:
Assay in all cases: log2 fold change, soluble protein after heating vs DMSO (PISA); higher = thermal stabilisation; K562 cells, 10 uM, 30 min; active = over 0.2 and 3.5 SD of the protein, either way, in both replicates (recomputed)
ZW10 = ZW10 (UniProt O43264)
How it was run: (§1)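 Quantification of soluble protein used TMTpro 16plex LC-MS/MS, with channel sums equalised. Samples were the supernatant after 21,000xg for 90 min of pooled aliquots from K562 cells (2×10^6 cells/mL) treated with 10 μM compound for 30 min, heated for 3 min over 48°C-58°C, and extracted in PBS with 0.5% NP-40 at 4°C. Values, from duplicates, describe thermal stability against control samples on a log2 fold-change scale.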

ZWILCH = ZWILCH (UniProt Q9H900)
How it was run: as §1

ZYG11B = ZYG11B (UniProt Q9C0D3)
How it was run: as §1

Measured: log2 fold change

Sequence of ZW10 (O43264 whole entry, looked up): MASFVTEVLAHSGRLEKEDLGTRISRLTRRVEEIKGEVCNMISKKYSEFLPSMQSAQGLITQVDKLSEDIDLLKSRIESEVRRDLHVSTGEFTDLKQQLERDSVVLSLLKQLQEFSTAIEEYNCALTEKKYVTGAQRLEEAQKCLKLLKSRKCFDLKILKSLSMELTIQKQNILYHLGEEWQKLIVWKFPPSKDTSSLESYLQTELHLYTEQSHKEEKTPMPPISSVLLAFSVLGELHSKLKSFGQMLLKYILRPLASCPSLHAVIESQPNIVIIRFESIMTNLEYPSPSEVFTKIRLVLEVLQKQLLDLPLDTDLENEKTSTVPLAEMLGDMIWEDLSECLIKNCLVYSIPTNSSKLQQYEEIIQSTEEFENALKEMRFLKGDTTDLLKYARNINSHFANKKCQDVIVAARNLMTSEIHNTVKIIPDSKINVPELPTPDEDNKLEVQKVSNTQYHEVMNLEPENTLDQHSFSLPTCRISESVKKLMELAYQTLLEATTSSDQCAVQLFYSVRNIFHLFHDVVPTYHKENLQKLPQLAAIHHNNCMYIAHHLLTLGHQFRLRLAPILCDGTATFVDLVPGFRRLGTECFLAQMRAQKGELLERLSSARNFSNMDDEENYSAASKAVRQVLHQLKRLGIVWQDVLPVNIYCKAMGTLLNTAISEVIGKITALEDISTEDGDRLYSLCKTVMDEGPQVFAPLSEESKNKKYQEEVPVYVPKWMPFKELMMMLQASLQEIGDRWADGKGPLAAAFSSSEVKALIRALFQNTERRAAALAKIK
Sequence of ZWILCH (Q9H900 whole entry, looked up): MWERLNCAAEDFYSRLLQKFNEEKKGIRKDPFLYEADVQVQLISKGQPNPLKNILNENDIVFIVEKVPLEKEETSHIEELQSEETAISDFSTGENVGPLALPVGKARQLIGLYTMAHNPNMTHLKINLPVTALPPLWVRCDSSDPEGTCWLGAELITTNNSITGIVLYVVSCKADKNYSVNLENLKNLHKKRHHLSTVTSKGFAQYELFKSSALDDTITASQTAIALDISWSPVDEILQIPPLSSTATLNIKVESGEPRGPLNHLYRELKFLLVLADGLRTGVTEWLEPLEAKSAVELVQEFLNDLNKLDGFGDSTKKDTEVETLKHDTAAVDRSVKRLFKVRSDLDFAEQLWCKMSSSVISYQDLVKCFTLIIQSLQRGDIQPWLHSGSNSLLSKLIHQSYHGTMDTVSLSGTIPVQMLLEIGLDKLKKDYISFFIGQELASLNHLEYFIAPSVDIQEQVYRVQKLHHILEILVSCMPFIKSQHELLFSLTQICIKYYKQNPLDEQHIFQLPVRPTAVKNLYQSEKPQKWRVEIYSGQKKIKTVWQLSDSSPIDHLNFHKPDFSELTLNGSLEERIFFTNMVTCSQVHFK
Sequence of ZYG11B (Q9C0D3 whole entry, looked up): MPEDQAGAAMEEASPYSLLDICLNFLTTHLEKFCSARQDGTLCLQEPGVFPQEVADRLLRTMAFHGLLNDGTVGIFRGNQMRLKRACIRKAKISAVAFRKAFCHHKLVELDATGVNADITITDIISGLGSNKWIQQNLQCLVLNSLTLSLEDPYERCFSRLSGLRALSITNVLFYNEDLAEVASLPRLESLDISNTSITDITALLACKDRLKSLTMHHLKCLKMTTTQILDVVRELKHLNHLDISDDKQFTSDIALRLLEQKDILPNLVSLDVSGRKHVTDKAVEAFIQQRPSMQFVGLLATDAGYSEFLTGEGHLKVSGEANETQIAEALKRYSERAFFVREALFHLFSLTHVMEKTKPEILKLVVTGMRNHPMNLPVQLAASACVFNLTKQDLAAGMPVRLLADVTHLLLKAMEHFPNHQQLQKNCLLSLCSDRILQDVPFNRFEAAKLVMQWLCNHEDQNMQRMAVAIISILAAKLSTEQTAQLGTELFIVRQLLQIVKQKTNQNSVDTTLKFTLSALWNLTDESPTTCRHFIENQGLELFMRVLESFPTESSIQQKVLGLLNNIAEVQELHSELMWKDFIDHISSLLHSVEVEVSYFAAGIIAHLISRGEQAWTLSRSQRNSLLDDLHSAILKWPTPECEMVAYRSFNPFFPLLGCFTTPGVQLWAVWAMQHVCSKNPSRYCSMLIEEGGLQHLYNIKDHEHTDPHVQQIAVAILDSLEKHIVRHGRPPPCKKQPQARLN

CN1CCC(CNc2ccc3ncc(-c4cccc(OC(F)(F)F)c4)n3n2)CC1
inactive: ZW10 -0.108 | ZWILCH -0.085 | ZYG11B -0.113

CS(=O)(=O)CCNCc1ccc(-c2ccc3ncnc(Nc4ccc(OCc5cccc(F)c5)c(Cl)c4)c3c2)o1 [lapatinib]
inactive: ZW10 -0.01 | ZWILCH 0.018 | ZYG11B -0.05

Cc1ccc(NC(=O)c2cccc(C(C)(C)C#N)c2)cc1Nc1ccc2ncn(C)c(=O)c2c1
inactive: ZW10 0.015 | ZWILCH 0 | ZYG11B -0.006

Cc1ccc(C(=O)N(CCCN)[C@@H](c2nc3cc(Cl)ccc3c(=O)n2Cc2ccccc2)C(C)C)cc1 [ispinesib]
inactive: ZW10 -0.179 | ZWILCH -0.045 | ZYG11B 0.041

Nc1ccccc1NC(=O)c1ccc(CNC(=O)OCc2cccnc2)cc1 [entinostat]
inactive: ZW10 0.063 | ZWILCH 0.002 | ZYG11B 0.013

Oc1cc(-c2nc(-c3ccccc3)[nH]c2-c2ccncc2)ccc1Cl
inactive: ZW10 -0.034 | ZWILCH -0.002 | ZYG11B 0.015

NC1(c2ccc(-c3nc4ccn5c(=O)[nH]nc5c4cc3-c3ccccc3)cc2)CCC1
inactive: ZW10 -0.141 | ZWILCH -0.097 | ZYG11B -0.087

CC[C@H](C)[C@H](NC(=O)[C@H]([C@@H](C)CC)N(C)C(C)=O)C(=O)N[C@H](C(=O)N[C@@H](CC(C)C)C(=O)[C@@]1(C)CO1)[C@@H](C)O [epoxomicin]
inactive: ZW10 -0.046 | ZWILCH 0.013 | ZYG11B 0.123

CCCS(=O)(=O)Nc1ccc(F)c(C(=O)c2c[nH]c3ncc(-c4ccc(Cl)cc4)cc23)c1F [vemurafenib]
inactive: ZW10 0.025 | ZWILCH 0.04 | ZYG11B 0.048

CC[C@H](C)n1cc(C)c2c(C(=O)NCc3c(C)cc(C)[nH]c3=O)cc(-c3ccc(N4CCNCC4)nc3)cc21
inactive: ZW10 0.077 | ZWILCH 0.048 | ZYG11B 0.101

O=C(CCCCCCNC(=O)c1cnc(N(c2ccccc2)c2ccccc2Cl)nc1)NO [citarinostat]
inactive: ZW10 0.033 | ZWILCH 0.104 | ZYG11B -0.043

CC(C)N(C[C@H]1O[C@@H](n2cnc3c(N)ncnc32)[C@H](O)[C@@H]1O)[C@H]1C[C@@H](CCc2nc3cc(C(C)(C)C)ccc3[nH]2)C1 [pinometostat]
inactive: ZW10 0.152 | ZWILCH 0.074 | ZYG11B 0.01

Cn1c2cc(S(C)=O)sc2c2cnn(Cc3cccc(N)c3)c(=O)c21 (stereo unspecified)
inactive: ZW10 0.115 | ZWILCH -0.04 | ZYG11B -0.053

Cn1cc(-c2ccc3nnc(C(F)(F)c4ccc5ncccc5c4)n3n2)cn1
inactive: ZW10 -0.069 | ZWILCH -0.069 | ZYG11B 0

CNC(=O)c1ccccc1Nc1nc(Nc2ccc(N3CCOCC3)cc2OC)ncc1Cl
inactive: ZW10 0.035 | ZWILCH 0.027 | ZYG11B -0.016

Cn1cncc1[C@@](N)(c1ccc(Cl)cc1)c1ccc2c(c1)c(-c1cccc(Cl)c1)cc(=O)n2C [tipifarnib]
inactive: ZW10 -0.087 | ZWILCH -0.01 | ZYG11B 0.089

O=C1NC(=O)/C(=C\c2ccc3nccnc3c2)S1
inactive: ZW10 -0.009 | ZWILCH 0.056 | ZYG11B -0.084

O=C1NC(=O)C(c2cnc3ccccn23)=C1c1cn2c3c(cc(F)cc13)CN(C(=O)N1CCCCC1)CC2
inactive: ZW10 0.054 | ZWILCH 0.051 | ZYG11B 0.019

C/C(=N\NC(=O)c1cccc(S(=O)(=O)N2CCOCC2)c1)c1cc(Cl)ccc1O
inactive: ZW10 0.075 | ZWILCH 0.038 | ZYG11B 0.006

CN(CCOc1ccc(C[C@@H]2SC(=O)NC2=O)cc1)c1ccccn1 (racemic) [rosiglitazone]
inactive: ZW10 0.066 | ZWILCH 0.018 | ZYG11B -0.055

CS(=O)(=O)N1CCN(Cc2cc3nc(-c4cccc5[nH]ncc45)nc(N4CCOCC4)c3s2)CC1 [pictilisib]
inactive: ZW10 0.005 | ZWILCH -0.026 | ZYG11B 0.104

NC(=O)c1ccc2nc(-c3ccc(Oc4ccc(Cl)cc4)cc3)[nH]c2c1
inactive: ZW10 -0.005 | ZWILCH -0.028 | ZYG11B 0

CCCCN(Cc1ccc(C(=O)NO)cc1)C(=O)Nc1ccccc1 [Nexturastat A]
inactive: ZW10 0.093 | ZWILCH -0.008 | ZYG11B -0.011

CC1=C(C(=O)Nc2cc3cn[nH]c3cc2F)C(c2ccc(C(F)(F)F)cc2)CC(=O)N1 (stereo unspecified)
inactive: ZW10 -0.033 | ZWILCH -0.051 | ZYG11B -0.06

CC(=O)c1cnc2ccc(-c3cc(Cl)c(O)c(Cl)c3)nc2c1N[C@H]1CC[C@H](CN(C)C)CC1
inactive: ZW10 0.011 | ZWILCH 0.004 | ZYG11B 0.004

COc1cc2nc(-c3cc(F)ccc3O)nc(N[C@@H]3CNC[C@H]3C(C)(C)O)c2cc1OC
inactive: ZW10 0.041 | ZWILCH 0.03 | ZYG11B 0.034

O=C(O)c1ccc2c(c1)nc(Nc1cccc(Cl)c1)c1ccncc12 [silmitasertib]
inactive: ZW10 0.083 | ZWILCH 0.059 | ZYG11B 0

Cc1ccc(Sc2cncc3sc(C(N)=O)cc23)cc1
inactive: ZW10 0.018 | ZWILCH -0.068 | ZYG11B -0.028

CCn1c(C(=O)N(C2CC2)C2CC2)cc2c3c(ncn3C)c(Nc3cc(C)n(C)n3)nc21
inactive: ZW10 -0.06 | ZWILCH 0.021 | ZYG11B -0.017

CC(C)c1cnn2c(NCc3ccccc3)cc(NCCCCCCN)nc12
inactive: ZW10 -0.213 | ZWILCH -0.107 | ZYG11B 0.058

Cc1ccc(NC(=O)c2cccc(N(C)C)c2)cc1NC(=O)c1ccc(O)cc1
inactive: ZW10 -0.043 | ZWILCH 0.238 | ZYG11B -0.018

CN1CCN(c2nc(C3=C(c4c[nH]c5ccccc45)C(=O)NC3=O)c3ccccc3n2)CC1 [sotrastaurin]
inactive: ZW10 -0.089 | ZWILCH -0.059 | ZYG11B 0.026

CN1CCN(CCOc2cc(OC3CCOCC3)c3c(Nc4c(Cl)ccc5c4OCO5)ncnc3c2)CC1 [saracatinib]
inactive: ZW10 -0.031 | ZWILCH -0.012 | ZYG11B -0.051

Cc1ncc(-c2ccnc(Nc3ccc(S(C)(=O)=O)cc3)n2)n1C(C)C
inactive: ZW10 0 | ZWILCH 0.071 | ZYG11B 0.037

C[C@@H](N)c1ccc(C(=O)Nc2ccnc3[nH]ccc23)cc1
inactive: ZW10 0.129 | ZWILCH 0.014 | ZYG11B -0.035

COc1cccc2cc(-c3nc([C@H]4CC[C@H](C(=O)O)CC4)n4ncnc(N)c34)[nH]c12
inactive: ZW10 -0.051 | ZWILCH -0.041 | ZYG11B 0.02

C=CC(=O)N1CCC[C@@H](n2nc(-c3ccc(Oc4ccccc4)cc3)c3c(N)ncnc32)C1 [ibrutinib]
inactive: ZW10 -0.007 | ZWILCH -0.014 | ZYG11B 0.022

C#Cc1cccc(Nc2ncnc3cc(OCCOC)c(OCCOC)cc23)c1 [erlotinib]
inactive: ZW10 0.016 | ZWILCH 0.009 | ZYG11B -0.015

CCN(CC)Cc1ccc2cc(COC(=O)Nc3ccc(C(=O)NO)cc3)ccc2c1 [givinostat]
inactive: ZW10 0.096 | ZWILCH 0.046 | ZYG11B -0.009

Cc1cn(-c2cc(NC(=O)c3ccc(C)c(Nc4nccc(-c5cccnc5)n4)c3)cc(C(F)(F)F)c2)cn1 [nilotinib]
inactive: ZW10 -0.088 | ZWILCH -0.047 | ZYG11B 0.025

CO[C@H]1C[C@@H]2CC[C@@H](C)[C@@](O)(O2)C(=O)C(=O)N2CCCC[C@H]2C(=O)O[C@H]([C@H](C)C[C@@H]2CC[C@H](n3cnnn3)[C@H](OC)C2)CC(=O)[C@H](C)/C=C(\C)[C@@H](O)[C@@H](OC)C(=O)[C@H](C)C[C@H](C)/C=C/C=C/C=C/1C [zotarolimus]
inactive: ZW10 0.023 | ZWILCH 0.046 | ZYG11B 0.024

CCN(CCCOc1ccc2c(Nc3cc(CC(=O)Nc4cccc(F)c4)[nH]n3)ncnc2c1)CCOP(=O)(O)O [barasertib]
inactive: ZW10 0.055 | ZWILCH 0.064 | ZYG11B 0.044

CN(C)CC(=O)Nc1ccc2[nH]c(=O)c3ccccc3c2c1
inactive: ZW10 0.013 | ZWILCH 0.051 | ZYG11B -0.003

COc1cc(Nc2ncc3c(n2)-c2ccc(Cl)cc2C(c2c(F)cccc2OC)=NC3)ccc1C(=O)O [alisertib]
inactive: ZW10 0.031 | ZWILCH -0.024 | ZYG11B -0.155

CC(C)C[C@@H](C=O)NC(=O)[C@H](CC(C)C)NC(=O)[C@H](CC(C)C)NC(=O)OCc1ccccc1
inactive: ZW10 0.007 | ZWILCH 0.079 | ZYG11B 0.042

Cc1ccc(-n2nc(C(C)(C)C)cc2NC(=O)Nc2ccc(OCCN3CCOCC3)c3ccccc23)cc1 [doramapimod]
inactive: ZW10 0.048 | ZWILCH -0.002 | ZYG11B 0.036

COc1cc(C(=O)O)ccc1NC(=O)[C@@H]1N[C@@H](CC(C)(C)C)[C@](C#N)(c2ccc(Cl)cc2F)[C@H]1c1cccc(Cl)c1F [idasanutlin]
inactive: ZW10 -0.035 | ZWILCH -0.051 | ZYG11B 0.01
